PubChem BioAssay (NCI)
About 79,000 compounds went through this panel and 15% of them were active in at least one assay; those are over-represented in the sample as a whole. The source made the active and inactive calls. No stated cut-off is given here; in the data, active means growth inhibition above about 70%; inactive means the rest.

Test: NCI Yeast Anticancer Drug Screen. Data for the mec2-1 strain (AID 157)
Settings: S. cerevisiae mec2-1 strain, at 50.0 µM, active compounds read high
Description: Growth inhibition of yeast strains with defined genetic alterations is measured as a screen for potential anti-cancer activity. Selected strains with alterations in DNA damage repair or cell cycle control were exposed to compounds and growth inhibition was measured relative to vehicle treated controls. The strain used in this assay is mec2-1
In the case of `COc1cc(OC)c(OC)cc1/C=C/c1cc[n+](C)c2ccccc12`, the growth inhibition is reported as -6.35% (inactive).
For `CCCCCCCCCCCCCCCCCCCOc1ccc(OCCCCCCCCCC)cc1`, the growth inhibition was -2.05% (inactive).
For `O=C(NO)c1c(F)c(F)c(C(=O)NO)c(F)c1F`, the growth inhibition was 7.05% (inactive).
For `C=CCCCC(C#N)c1ccc2c(c1)OCO2` (stereo not given), the growth inhibition was -14.2% (inactive).
For `O=C(Nc1ccccc1)C1CC2C=CC1C2` (stereo not given), the growth inhibition was -4.3% (inactive).
In the case of `O=[S@]1Nc2cc(N=Nc3ccccc3)ccc2S1`, the growth inhibition is reported as 16.1% (inactive).
With `Nc1ccc2c(c1)Cc1c-2cc(Br)c(N)c1Br` the growth inhibition was -6.85% (inactive).
With `CC1C(=O)CCC2C1(C)CCC1C2(C)CCC2(C)C3CC(C)(C)CCC3(C)CCC12C` (stereo not given) the growth inhibition was -9.05% (inactive).
For `CC1(c2ccncc2)NC(=O)NC1=O` (stereo not given), the growth inhibition was -12.6% (inactive).
In the case of `O=C(NO)/C(CC(=O)c1ccc(O)cc1)=N\O`, the growth inhibition is reported as -10.4% (inactive).
In the case of `CC1(C)C2CCC(I)(C2)C1I` (stereo not given), the growth inhibition is reported as 0.45% (inactive).
In the case of `Cc1cc(N(CCC#N)CCC#N)ccc1/C=C1N=C(/C=C\c2ccccc2)OC\1=O`, the growth inhibition is reported as -8.5% (inactive).
With `[N-]=[N+]=NC(=O)c1cccc2c1Cc1ccccc1-2` the growth inhibition was 0.75% (inactive).
For `N#C/C(=C\c1ccccn1)c1ccc(Cl)cc1`, the growth inhibition was 1.1% (inactive).
For `CC(C)c1ccc(/C=C2\CCC/C(=C\c3ccc(C(C)C)cc3)C2=O)cc1`, the growth inhibition was -17.1% (inactive).
With `C[N+](C)(C)C1CC([N+](C)(C)C)C2c3ccccc3C21` (stereo not given) the growth inhibition was 23.1% (inactive).
With `COc1ccccc1NC(=O)C1=C(C)NC(C)=C(C(=O)Nc2ccccc2OC)C1c1c(Cl)cccc1Cl` the growth inhibition was 3.75% (inactive).
For `Cc1cccc(C(C)C)c1NC(=O)/C(Cc1c([N+](=O)[O-])cccc1[N+](=O)[O-])=N/NC(=O)CC#N`, the growth inhibition was -3.6% (inactive).
With `COc1ccc(OC)c(NC(=O)CCCC(=O)C(C#N)c2ccccc2C)c1` (stereo not given) the growth inhibition was -4.9% (inactive).
With `CC1=Nc2ccccc2NC2(C1)C(C1COC(C)(C)O1)OC1OC(C)(C)OC12` (stereo not given) the growth inhibition was 13.8% (inactive).
With `CN(C)CCOC(=O)COc1ccc(Cl)cc1` the growth inhibition was 26.6% (inactive).
In the case of `N#CC(C#N)=CNC(=S)Nc1ccc(Cl)c(Cl)c1`, the growth inhibition is reported as 39.7% (inactive).
With `CCCNS(C)(=O)=O` the growth inhibition was 1.2% (inactive).
For `Cc1ccc(C(C)(O)C2CC2)cc1` (stereo not given), the growth inhibition was -33.8% (inactive).
For `CC1CCOCO1` (stereo not given), the growth inhibition was 0.1% (inactive).
For `Nc1cc(Cl)c(I)c(Cl)c1`, the growth inhibition was -29.6% (inactive).
For `CC1(C)OCC2OC(n3cnc4c(N)nc(Cl)nc43)C(OS(C)(=O)=O)C2O1` (stereo not given), the growth inhibition was 16.9% (inactive).
With `CC(O)CN(CC(C)O)c1ccc2c(c1)Cc1ccccc1-2` (stereo not given) the growth inhibition was -13.3% (inactive).
For `CCOC(=O)C(CC(Nc1ccccc1)(c1ccccc1)c1ccccc1)c1ccccc1` (stereo not given), the growth inhibition was -8.3% (inactive).
For `NC1CC(=O)C(CC2C(=O)CC(N)CC2=O)C(=O)C1` (stereo not given), the growth inhibition was 0.05% (inactive).
With `COC(C)C(NC=O)C(=O)O` (stereo not given) the growth inhibition was 10.9% (inactive).
For `O=C1N=C2SC(=S)NC(=S)N2NC12c1ccccc1-c1ccccc12`, the growth inhibition was -11.4% (inactive).
In the case of `COc1cc(/C=N/N=C(\N)NO)cc(Cl)c1O`, the growth inhibition is reported as -29.1% (inactive).
In the case of `CC(=O)CC(=O)CC(C)C.CC(=O)CC(=O)CC(C)C.[Cu]`, the growth inhibition is reported as 17.5% (inactive).
With `CC1=C(C)CC2(CC1)C(=O)C1(CCC(C)=C(C)C1)C2=O` (stereo not given) the growth inhibition was 0.7% (inactive).
In the case of `COc1cc(C(=O)O)cc(O)c1OC`, the growth inhibition is reported as -4.5% (inactive).
With `CC1(C)CC[C@]2(C(=O)O)[C@H](O)C[C@]3(C)C(=CC[C@@H]4[C@@]5(C)CC[C@H](OC6OC(C(=O)O)C(O)C(O)C6O)C(C)(C)[C@@H]5CC[C@]43C)[C@@H]2C1` (stereo not given in full) the growth inhibition was 95% (active).
In the case of `CC(NC(=O)C(N)CC(=O)O)C(=O)OC12CC3CC(CC(C3)C1)C2` (stereo not given), the growth inhibition is reported as -62.4% (inactive).
For `C/C=C1\CN2CCc3c([nH]c4ccccc34)C2C=C1CCO` (stereo not given), the growth inhibition was -34.4% (inactive).
For `O=C(/C=C/c1ccc(Cl)c(Cl)c1)c1ccc2ccccc2c1`, the growth inhibition was 1.95% (inactive).
